Source: PubChem BioAssay (Broad Institute)
Pf Dd2 inh: blocks growth of Plasmodium falciparum Dd2 parasites; P. falciparum Dd2 growth, SYBR Green, 72 h; active compounds read low; activity change, % at 10 µM; actives 2.3% (n = 94,000); AID 1159554; in the data active = activity change below about -80%; inconclusive = no clear call, values can overlap the other calls
T cruzi growth-1: blocks T. cruzi growth in NIH3T3 culture | T. cruzi beta-gal in NIH3T3, GalScreen luminescence, 90 h | inhibition, % at 8.34 µM | actives 5.9% (n = 77,000) | AID 624255;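 active = mean inhibition above about 93%, with at least 55% of replicates each passing it, limit read from the data, passing the limit was not always enough; inconclusive = only one of those two conditions holds; inactive = neither condition holds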
C diff HTS: inhibitors of Clostridium difficile growth | AID 1259249 | actives 0.25% (n = 86,000) | Clostridium difficile clinical isolate growth, OD600, 24 h; active compounds read low | growth activity, negative = inhibition, % at 16 µg/mL (by protocol);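 active = mean growth activity at or below -80% and every replicate also at or below -80%; inconclusive = mean at or below -80% but some replicate above -80%; inactive = mean growth activity above -80%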;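 also: 0% = DMSO wells and -100% = levofloxacin 16 µg/mL wells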
T cruzi growth-2: Trypanosoma cruzi proliferation inhibition | shares compounds with T cruzi growth-1 | T. cruzi beta-gal in NIH3T3, GalScreen luminescence, 90 h | inhibition, % at 8.35 µM | actives 72% (n = 5,600) | AID 651739;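 active = mean replicate inhibition above about 95% and at least 55% of replicates individually reaching it, limit read from the data; inconclusive = only one of the two criteria is met; inactive = neither criterion is met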
T cruzi growth-3: blocks T. cruzi growth in NIH3T3 host cells; shares compounds with T cruzi growth-1; T. cruzi beta-gal in NIH3T3, GalScreen luminescence, 90 h; inhibition, % at 2.09 µM; actives 21% (n = 5,600);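 active = mean inhibition above about 95%, with at least 55% of replicates also reaching it, limit read from the data; inconclusive = meets just one of the two conditions; inactive = meets neither condition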;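 also: plate controls were neutral control median for no effect and positive control median for full effect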
3T3 cytotox: cytotoxicity in mouse NIH/3T3 fibroblasts; shares compounds with T cruzi growth-1; NIH/3T3 viability, CellTiter-Glo ATP luminescence, 90 h; cytotoxicity (signal decrease), % at 8.35 µM; actives 14% (n = 5,600); AID 651742;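 active = mean signal decrease across replicates above about 35% based on untreated-well scatter, with enough replicates individually passing, limit read from the data; inconclusive = no rule stated though some were filed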;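 also: 0% = median of neutral control wells and 100% = median of positive control wells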
3T3 cytotox 2: kills mouse NIH/3T3 fibroblasts; shares compounds with T cruzi growth-1; NIH/3T3 viability, CellTiter-Glo ATP luminescence, 90 h; inhibition, % at 24.9 µM; actives 56% (n = 5,600); AID 651744;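 active = mean loss of cell viability signal at or above a set limit, and enough replicates individually reaching it; inconclusive = meets only the mean limit or only the replicate share; inactive = meets neither condition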;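 also: 0% = median of neutral control wells and 100% = median of positive control wells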
* hit, by the source's call. Hits are enriched below; roughly 6.7% of the tested compounds scored in any of these assays.

Results for CN(C)CC(=O)N1[C@H](C#N)[C@H](c2ccc(C#CC3CCCCC3)cc2)[C@H]1CO ?
Pf Dd2 inh: -26.5; T cruzi growth-1: 92.8; C diff HTS: 6.1

Results for O=C(c1ccc(F)cc1)N1CCCCN2[C@H](CO)[C@H](c3ccc(-c4ccccc4)cc3)[C@@H]2C1 ?
Pf Dd2 inh: -16.3; T cruzi growth-1: -20.1; C diff HTS: 16.4

What do the screens show for `CN(C)C(=O)c1ccc(-c2ccc([C@H]3[C@@H](C#N)N(C(=O)C4CCCCC4)[C@H]3CO)cc2)cc1`?
Pf Dd2 inh: -38.5; T cruzi growth-1: inconclusive; C diff HTS: -2.5; T cruzi growth-2: 6.6; T cruzi growth-3: 29.1; 3T3 cytotox: 22.9; 3T3 cytotox 2: 26.6*

What do the screens show for `CC(C)NC(=O)N1CCCCN2[C@H](CO)[C@@H](c3ccc(C#C[C@H](C)O)cc3)[C@@H]2C1`?
Pf Dd2 inh: -77.6; T cruzi growth-1: 106.1*; C diff HTS: 0.5; T cruzi growth-2: 46.9; T cruzi growth-3: 24.5; 3T3 cytotox: 11.4; 3T3 cytotox 2: 24.5

How did C[C@@H]1CCCCO[C@@H](CN(C)Cc2ccc3c(c2)OCO3)[C@H](C)CN([C@@H](C)CO)C(=O)c2cc(NC(=O)Nc3ccc(C(F)(F)F)cc3)ccc2O1 do in these assays?
Pf Dd2 inh: -59.7; T cruzi growth-1: inconclusive; C diff HTS: -69.5; T cruzi growth-2: 98.9*; T cruzi growth-3: 110.7*; 3T3 cytotox: 31.5; 3T3 cytotox 2: 53.2*

What do the screens show for `C[C@@H]1CCCCO[C@H](CN(C)C(=O)Nc2ccc(C(F)(F)F)cc2)[C@@H](C)CN([C@H](C)CO)C(=O)c2cc(N(C)C)ccc2O1`?
Pf Dd2 inh: -40.7; T cruzi growth-1: 89.1; C diff HTS: -0.2

Results for O=C(C1CCC1)N1CCCCN2[C@H](CO)[C@H](c3ccc(C#CC4(O)CCCC4)cc3)[C@@H]2C1 ?
Pf Dd2 inh: 9.9; T cruzi growth-1: inconclusive; C diff HTS: -2.5; T cruzi growth-2: 98.8*; T cruzi growth-3: 65.5; 3T3 cytotox: 19.6; 3T3 cytotox 2: 39.5*

Results for O=C(Nc1cc(F)ccc1F)N1CCCCN2[C@H](CO)[C@@H](c3ccc(-c4ccccc4)cc3)[C@H]2C1 ?
Pf Dd2 inh: -38.3; T cruzi growth-1: 36.0; C diff HTS: 13.5

How did N#C[C@H]1[C@H](c2ccc(C#CC3CC3)cc2)[C@H](CO)N1C(=O)Cc1ccccn1 do in these assays?
Pf Dd2 inh: -42.9; T cruzi growth-1: 105.4*; C diff HTS: -2.3; T cruzi growth-2: 104.4*; T cruzi growth-3: 74.3; 3T3 cytotox: -3.4; 3T3 cytotox 2: 3.4

Results for CN1[C@@H]2c3ccc(-c4ccc(F)cc4)c(=O)n3C[C@@H]2[C@@H](CO)[C@@H]1C(=O)Nc1ccccc1 ?
T cruzi growth-1: active; C diff HTS: -2.9; T cruzi growth-2: -20.9; T cruzi growth-3: -33.6; 3T3 cytotox: -26.8; 3T3 cytotox 2: -4.8

Results for C[C@H]1CN([C@@H](C)CO)C(=O)c2c(c3ccccc3n2C)-c2ccccc2CO[C@@H]1CN(C)S(=O)(=O)c1cccc(C#N)c1 ?
Pf Dd2 inh: -30.4; T cruzi growth-1: 60.3; C diff HTS: 1.2

What do the screens show for `CN(C)C(=O)c1cccc(-c2ccc3n(c2=O)C[C@@H]2[C@@H](CO)[C@H](C(=O)NCC(F)(F)F)[C@H]3N2C)c1`?
T cruzi growth-1: 78.5; C diff HTS: 12.4

How did C[C@@H]1CCCCO[C@H](CN(C)Cc2ccc(C(F)(F)F)cc2)[C@@H](C)CN([C@H](C)CO)C(=O)c2cc(N(C)C)ccc2O1 do in these assays?
Pf Dd2 inh: -31.0; T cruzi growth-1: inconclusive; C diff HTS: 15.1; T cruzi growth-2: 112.4*; T cruzi growth-3: 16.4; 3T3 cytotox: 25.4; 3T3 cytotox 2: inconclusive

What do the screens show for `COc1ccc2c3c([nH]c2c1)[C@H](CO)N(C(=O)c1ccc(F)cc1)CC31CN(C)C1`?
Pf Dd2 inh: 12.2; C diff HTS: -13.9

Results for O=C(C[C@H]1CC[C@H]2[C@@H](COC[C@H](O)CN2C(=O)Nc2cc(Cl)cc(Cl)c2)O1)N1CCCCC1 ?
Pf Dd2 inh: -12.7; T cruzi growth-1: 99.4*; T cruzi growth-2: 109.0*; T cruzi growth-3: 39.2; 3T3 cytotox: 11.4; 3T3 cytotox 2: 19.6

What do the screens show for `Cc1ccc(S(=O)(=O)N(C)C[C@H]2OCCCC[C@H](C)Oc3ccc(N(C)C)cc3C(=O)N([C@H](C)CO)C[C@H]2C)cc1`?
Pf Dd2 inh: -19.4; T cruzi growth-1: 76.1; C diff HTS: 3.0

Results for C[C@@H]1CN([C@H](C)CO)C(=O)c2cc(NC(=O)Nc3ccc(F)cc3)ccc2O[C@@H](C)CCCCO[C@H]1CN(C)Cc1ccccc1 ?
Pf Dd2 inh: -75.7; T cruzi growth-1: 83.4; C diff HTS: 11.6

Results for COc1ccc(S(=O)(=O)Nc2ccc3c(c2)C(=O)N([C@H](C)CO)C[C@@H](C)[C@@H](CN(C)Cc2ccccc2)OCCCC[C@H](C)O3)cc1 ?
Pf Dd2 inh: -33.8; T cruzi growth-1: 30.3; C diff HTS: -0.8

What do the screens show for `CC(=O)N1[C@@H](CO)[C@@H](c2ccccc2)C12CN(S(=O)(=O)c1ccccc1)C2`?
Pf Dd2 inh: 23.5; C diff HTS: -6.7

What do the screens show for `CC(C)OC(=O)N(C)C[C@@H]1OCc2ccccc2-c2ccccc2C(=O)N([C@@H](C)CO)C[C@H]1C`?
Pf Dd2 inh: 5.9; T cruzi growth-1: 32.4; C diff HTS: -1.1

How did N#C[C@@H]1[C@H](c2ccc(-c3ccc(F)cc3)cc2)[C@H](CO)N1c1nc(-c2ccccc2)cs1 do in these assays?
Pf Dd2 inh: 32.4; T cruzi growth-1: 101.4*; C diff HTS: -8.6; T cruzi growth-2: -10.8; T cruzi growth-3: 31.1; 3T3 cytotox: -5.4; 3T3 cytotox 2: -10.8

How did C[C@@H]1CN([C@@H](C)CO)C(=O)c2c(c3ccccc3n2C)-c2ccccc2CO[C@@H]1CN(C)Cc1ccc(O)cc1 do in these assays?
Pf Dd2 inh: -41.7; C diff HTS: -7.0

How did O=C(C[C@@H]1C[C@@H]2c3cc(NC(=O)c4ccc5c(c4)OCO5)ccc3O[C@@H]2[C@H](CO)O1)NCc1ccc(Oc2ccccc2)cc1 do in these assays?
Pf Dd2 inh: -39.4; T cruzi growth-1: -10.6; C diff HTS: -19.6

What do the screens show for `Cc1noc(C)c1NC(=O)N(C)C[C@H]1Oc2ccc(NC(=O)NC(C)C)cc2CC(=O)N([C@H](C)CO)C[C@H]1C`?
Pf Dd2 inh: -28.2; T cruzi growth-1: -0.9; C diff HTS: 3.1
